# PubChem BioAssay (EPA / NIEHS)
# Inconclusive results are not listed. The source made the active and inactive calls. Rule for the calls: active = hit-call score of the fitted dose curve at least 0.9, where 1 is the maximum; inconclusive = response in the unintended direction; inactive = score below 0.9.
# Assays:
# [1] = target: human Serotonin, 5-Hydroxytryptamine Receptor 6 (5HT6), HTR6 (gene 3362) (UniProt P50406); assay: NVS_GPCR_h5HT6: NovaScreen (NVS) G Protein-Coupled Receptor Assay for human Serotonin, 5-Hydroxytryptamine Receptor 6 (5HT6) (AID 2283253)
# Chain of human Serotonin, 5-Hydroxytryptamine Receptor 6 (5HT6), HTR6 (gene 3362) (P50406 whole entry, looked up): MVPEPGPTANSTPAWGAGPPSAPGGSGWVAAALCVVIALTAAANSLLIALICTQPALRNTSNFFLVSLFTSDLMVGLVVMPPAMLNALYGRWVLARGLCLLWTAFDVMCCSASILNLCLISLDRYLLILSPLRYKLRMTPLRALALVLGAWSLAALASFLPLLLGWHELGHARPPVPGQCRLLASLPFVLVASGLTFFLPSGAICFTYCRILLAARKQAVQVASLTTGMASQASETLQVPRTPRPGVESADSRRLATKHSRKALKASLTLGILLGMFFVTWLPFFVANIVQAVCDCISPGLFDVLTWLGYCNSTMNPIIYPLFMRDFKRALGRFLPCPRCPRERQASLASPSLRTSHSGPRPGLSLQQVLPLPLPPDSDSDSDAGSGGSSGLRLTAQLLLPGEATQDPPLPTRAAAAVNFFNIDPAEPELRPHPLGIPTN
# How it was run: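 Radioligand binding to 5HT6 in HEK293-derived membranes, cell-free, 1 h after dosing; bound ligand measured by filter-based scintillation counting. Primary screen in duplicate at 25 uM; actives retested in concentration series.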
# [2] = target: human Serotonin, 5-Hydroxytryptamine Receptor 7 (5HT7), HTR7 (gene 3363) (UniProt P34969); assay: NVS_GPCR_h5HT7: NovaScreen (NVS) G Protein-Coupled Receptor Assay for human Serotonin, 5-Hydroxytryptamine Receptor 7 (5HT7) (AID 2283255);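 note: hits reduce specific radioligand binding relative to DMSO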
# How it was run: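 Radioligand displacement on membranes from CHO cells expressing human 5HT7, 1 h incubation, filter-based scintillation counting. Primary screen used a single 25 uM concentration in duplicate; actives were followed up in concentration series.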
# [3] = target: human Adrenergic, Beta 1 Receptor (Adrb1), ADRB1 (gene 153) (UniProt P08588); assay: NVS_GPCR_hAdrb1: NovaScreen (NVS) G Protein-Coupled Receptor Assay for human Adrenergic, Beta 1 Receptor (Adrb1) (AID 2283258)
# How it was run: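 Cell-free radioligand displacement on receptor from human neuroepithelioma cells; 2 h after dosing, filter-based scintillation counting. Primary screen in duplicate at 25 uM, actives retested in concentration series; loss of signal vs DMSO baseline.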
# [4] = target: human Adrenergic, Alpha 2c Receptor (Adra2C), ADRA2C (gene 152) (UniProt P18825); assay: NVS_GPCR_hAdra2C: NovaScreen (NVS) G Protein-Coupled Receptor Assay for human Adrenergic, Alpha 2c Receptor (Adra2C) (AID 2283259)
# Chain of human Adrenergic, Alpha 2c Receptor (Adra2C), ADRA2C (gene 152) (P18825 whole entry, looked up): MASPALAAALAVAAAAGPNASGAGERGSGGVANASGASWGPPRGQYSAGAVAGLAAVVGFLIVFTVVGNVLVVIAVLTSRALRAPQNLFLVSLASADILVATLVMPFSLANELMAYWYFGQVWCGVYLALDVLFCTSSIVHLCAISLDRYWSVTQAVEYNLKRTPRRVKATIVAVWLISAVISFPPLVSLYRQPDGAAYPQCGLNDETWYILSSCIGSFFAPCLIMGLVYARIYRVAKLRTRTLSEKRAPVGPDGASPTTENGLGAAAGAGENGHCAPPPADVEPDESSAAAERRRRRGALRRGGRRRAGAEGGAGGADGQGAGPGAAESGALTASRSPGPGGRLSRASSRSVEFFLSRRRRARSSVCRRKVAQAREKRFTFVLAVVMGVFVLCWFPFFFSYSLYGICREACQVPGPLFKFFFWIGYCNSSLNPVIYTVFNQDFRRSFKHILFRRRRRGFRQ
# How it was run: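 Radioligand binding on Sf9-expressed receptor membranes, 1 h after chemical dosing, filter-based scintillation read-out. Loss of binding fitted positively versus DMSO; primary duplicate screen at 25 uM, actives retested in concentration series.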
# [5] = target: Beta-2 adrenergic receptor (Homo sapiens) (UniProt P07550); assay: NVS_GPCR_hAdrb2: NovaScreen (NVS) G Protein-Coupled Receptor Assay for human Adrenergic, Beta 2 Receptor (Adrb2) (AID 2283261)
# Chain of Beta-2 adrenergic receptor (Homo sapiens) (P07550 whole entry, looked up): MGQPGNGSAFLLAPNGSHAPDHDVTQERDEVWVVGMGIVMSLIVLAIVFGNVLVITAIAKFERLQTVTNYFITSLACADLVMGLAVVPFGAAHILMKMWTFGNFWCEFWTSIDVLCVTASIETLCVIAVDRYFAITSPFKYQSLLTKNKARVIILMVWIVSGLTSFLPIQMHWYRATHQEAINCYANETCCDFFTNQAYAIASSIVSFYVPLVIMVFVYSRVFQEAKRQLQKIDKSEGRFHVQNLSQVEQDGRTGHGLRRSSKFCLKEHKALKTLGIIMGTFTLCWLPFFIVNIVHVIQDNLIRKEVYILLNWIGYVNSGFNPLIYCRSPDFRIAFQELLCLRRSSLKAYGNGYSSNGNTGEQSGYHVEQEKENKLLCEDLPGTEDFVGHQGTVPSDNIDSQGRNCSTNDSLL
# How it was run: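 Filter-based radioligand binding using receptor prepared from CHO cells, 1 h incubation, scintillation counting. Primary screen in duplicate at 25 uM, actives retested in concentration series; loss of binding relative to DMSO.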
# [6] = target: human Adrenergic, Beta 3 Receptor (Adrb3), ADRB3 (gene 155) (UniProt P13945); assay: NVS_GPCR_hAdrb3: NovaScreen (NVS) G Protein-Coupled Receptor Assay for human Adrenergic, Beta 3 Receptor (Adrb3) (AID 2283262)
# Chain of human Adrenergic, Beta 3 Receptor (Adrb3), ADRB3 (gene 155) (P13945 whole entry, looked up): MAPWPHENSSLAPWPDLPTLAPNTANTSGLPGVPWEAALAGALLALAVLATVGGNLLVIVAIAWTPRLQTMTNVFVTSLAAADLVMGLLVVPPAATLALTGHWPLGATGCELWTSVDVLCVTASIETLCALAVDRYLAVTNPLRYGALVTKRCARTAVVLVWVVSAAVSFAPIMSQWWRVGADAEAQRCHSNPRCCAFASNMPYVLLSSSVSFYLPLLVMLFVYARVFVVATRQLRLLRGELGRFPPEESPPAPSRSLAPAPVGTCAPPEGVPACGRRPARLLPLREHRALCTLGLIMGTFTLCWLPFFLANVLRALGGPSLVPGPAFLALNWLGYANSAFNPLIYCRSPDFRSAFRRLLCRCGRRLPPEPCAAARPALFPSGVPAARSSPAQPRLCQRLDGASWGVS
# How it was run: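 Membranes from SK-N-MC cells pretreated with isoproterenol and 8-bromo-cAMP were used in a radioligand competitive displacement binding assay. Binding was read by filter-based scintillation counting 1 hour after dosing. Primary screening was in duplicate at 25 uM, with concentration series in follow-up.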
# [7] = target: human Dopamine Receptor D4.4 (DRD4.4), DRD4 (gene 1815) (UniProt P21917); assay: NVS_GPCR_hDRD4.4: NovaScreen (NVS) G Protein-Coupled Receptor Assay for human Dopamine Receptor D4.4 (DRD4.4) (AID 2283264)
# Chain of human Dopamine Receptor D4.4 (DRD4.4), DRD4 (gene 1815) (P21917 whole entry, looked up): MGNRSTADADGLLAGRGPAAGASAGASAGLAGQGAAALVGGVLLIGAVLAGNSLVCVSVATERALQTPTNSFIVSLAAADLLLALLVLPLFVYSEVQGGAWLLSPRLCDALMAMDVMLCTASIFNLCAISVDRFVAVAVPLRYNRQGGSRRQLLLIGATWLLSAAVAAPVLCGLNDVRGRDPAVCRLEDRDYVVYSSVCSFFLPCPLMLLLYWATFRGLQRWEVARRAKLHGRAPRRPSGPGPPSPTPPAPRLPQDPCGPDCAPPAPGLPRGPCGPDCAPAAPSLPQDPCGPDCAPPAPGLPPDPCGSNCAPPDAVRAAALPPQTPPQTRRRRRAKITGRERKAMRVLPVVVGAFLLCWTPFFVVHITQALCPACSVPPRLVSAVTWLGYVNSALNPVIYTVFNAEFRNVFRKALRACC
# How it was run: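 Radioligand displacement on human DRD4.4 from CHO-derived membranes, 1 hour incubation, bound counts read by filtration and scintillation. Primary screen in duplicate at 25 uM; actives followed up in concentration series.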
# [8] = target: human Endothelin Receptor Type A (ETA), EDNRA (gene 1909) (UniProt P25101); assay: NVS_GPCR_hETA: NovaScreen (NVS) G Protein-Coupled Receptor Assay for human Endothelin Receptor Type A (ETA) (AID 2283265)
# Chain of human Endothelin Receptor Type A (ETA), EDNRA (gene 1909) (P25101 whole entry, looked up): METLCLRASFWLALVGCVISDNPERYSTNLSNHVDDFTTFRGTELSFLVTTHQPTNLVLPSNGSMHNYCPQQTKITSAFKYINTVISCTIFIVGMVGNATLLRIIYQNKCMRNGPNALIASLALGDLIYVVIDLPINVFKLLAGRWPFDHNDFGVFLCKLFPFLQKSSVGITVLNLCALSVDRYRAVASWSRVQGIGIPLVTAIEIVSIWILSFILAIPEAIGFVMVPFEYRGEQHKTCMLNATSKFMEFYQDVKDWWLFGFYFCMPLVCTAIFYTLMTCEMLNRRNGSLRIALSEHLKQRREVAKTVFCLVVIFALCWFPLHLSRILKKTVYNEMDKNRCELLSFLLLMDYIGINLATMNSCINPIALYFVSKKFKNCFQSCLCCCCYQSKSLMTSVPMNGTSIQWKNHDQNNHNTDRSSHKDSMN
# How it was run: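 Cell-free radioligand displacement using SH-SY5Y-derived protein, 3 h incubation, filter-based scintillation counting. Primary screen in duplicate at 25 uM; actives then run in concentration-response up to 50 uM; loss of binding fitted versus DMSO.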
# [9] = target: human Dopamine Receptor D2 (DRD2), DRD2 (gene 1813) (UniProt P14416); assay: NVS_GPCR_hDRD2s: NovaScreen (NVS) G Protein-Coupled Receptor Assay for human Dopamine Receptor D2 (DRD2) (AID 2283266)
# Chain of human Dopamine Receptor D2 (DRD2), DRD2 (gene 1813) (P14416 whole entry, looked up): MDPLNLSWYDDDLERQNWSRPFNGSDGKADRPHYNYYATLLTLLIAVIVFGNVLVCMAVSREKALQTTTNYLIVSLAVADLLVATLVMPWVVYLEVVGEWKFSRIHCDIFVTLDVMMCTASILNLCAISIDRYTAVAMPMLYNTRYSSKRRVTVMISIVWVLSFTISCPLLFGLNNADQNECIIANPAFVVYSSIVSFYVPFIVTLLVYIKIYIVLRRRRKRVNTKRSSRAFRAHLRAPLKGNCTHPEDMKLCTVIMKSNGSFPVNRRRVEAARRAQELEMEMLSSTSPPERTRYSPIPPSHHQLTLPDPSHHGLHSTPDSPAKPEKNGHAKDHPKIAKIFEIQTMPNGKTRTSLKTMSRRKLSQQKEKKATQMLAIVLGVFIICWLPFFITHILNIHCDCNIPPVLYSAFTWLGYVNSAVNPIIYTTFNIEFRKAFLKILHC
# How it was run: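 Radioligand displacement used human DRD2 membranes extracted from CHO cells and was read by filter-based scintillation counting after 1.5 hours. Primary screening was in duplicate at 25 uM. Loss of signal versus DMSO was fitted, with concentration series in follow-up.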
# [10] = target: human Endothelin Receptor Type B (ETB), EDNRB (gene 1910) (UniProt P24530); assay: NVS_GPCR_hETB: NovaScreen (NVS) G Protein-Coupled Receptor Assay for human Endothelin Receptor Type B (ETB) (AID 2283267)
# How it was run: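 Human astrocytoma cell membranes; radioligand competitive binding read by filter scintillation counting 4 hours after dosing. Single-concentration duplicate screen at 25 uM, then singleton concentration-response up to 50 uM; loss of signal versus DMSO.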
# [11] = target: human Histamine 1 Receptor (H1), HRH1 (gene 3269) (UniProt P35367); assay: NVS_GPCR_hH1: NovaScreen (NVS) G Protein-Coupled Receptor Assay for human Histamine 1 Receptor (H1) (AID 2283268)
# How it was run: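 Cell-free radioligand displacement at human H1 receptor, 1 h, filter scintillation counting; primary screen 25 uM in duplicate, hits in concentration series; loss of binding fitted vs DMSO.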
# [12] = target: D(1A) dopamine receptor (Homo sapiens) (UniProt P21728); assay: NVS_GPCR_hDRD1: NovaScreen (NVS) G Protein-Coupled Receptor Assay for human Dopamine Receptor D1 (DRD1) (AID 2283269)
# Chain of D(1A) dopamine receptor (Homo sapiens) (P21728 whole entry, looked up): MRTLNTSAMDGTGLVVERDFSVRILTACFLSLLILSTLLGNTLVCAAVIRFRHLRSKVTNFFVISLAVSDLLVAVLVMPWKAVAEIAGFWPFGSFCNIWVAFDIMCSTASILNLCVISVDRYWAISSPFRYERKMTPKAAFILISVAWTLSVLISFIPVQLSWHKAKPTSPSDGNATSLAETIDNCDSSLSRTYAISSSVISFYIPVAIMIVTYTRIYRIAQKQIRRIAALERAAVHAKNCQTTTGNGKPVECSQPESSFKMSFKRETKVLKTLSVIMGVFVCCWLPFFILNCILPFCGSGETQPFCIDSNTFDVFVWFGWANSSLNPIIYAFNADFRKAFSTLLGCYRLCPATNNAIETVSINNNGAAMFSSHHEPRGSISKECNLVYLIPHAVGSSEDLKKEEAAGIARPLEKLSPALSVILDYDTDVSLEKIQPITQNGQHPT
# How it was run: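 Cell-free competition with radioligand, filter-trapped and scintillation-counted 1 h post-dose, using HEK293-derived human D1 preparation. Duplicate single-point testing at 25 uM first, then concentration series for actives; DMSO served as baseline, loss-of-signal scored.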
# [13] = target: Muscarinic acetylcholine receptor M1 (Homo sapiens) (UniProt P11229); assay: NVS_GPCR_hM1: NovaScreen (NVS) G Protein-Coupled Receptor Assay for human Muscarinic, M1 Receptor (AID 2283270)
# Chain of Muscarinic acetylcholine receptor M1 (Homo sapiens) (P11229 whole entry, looked up): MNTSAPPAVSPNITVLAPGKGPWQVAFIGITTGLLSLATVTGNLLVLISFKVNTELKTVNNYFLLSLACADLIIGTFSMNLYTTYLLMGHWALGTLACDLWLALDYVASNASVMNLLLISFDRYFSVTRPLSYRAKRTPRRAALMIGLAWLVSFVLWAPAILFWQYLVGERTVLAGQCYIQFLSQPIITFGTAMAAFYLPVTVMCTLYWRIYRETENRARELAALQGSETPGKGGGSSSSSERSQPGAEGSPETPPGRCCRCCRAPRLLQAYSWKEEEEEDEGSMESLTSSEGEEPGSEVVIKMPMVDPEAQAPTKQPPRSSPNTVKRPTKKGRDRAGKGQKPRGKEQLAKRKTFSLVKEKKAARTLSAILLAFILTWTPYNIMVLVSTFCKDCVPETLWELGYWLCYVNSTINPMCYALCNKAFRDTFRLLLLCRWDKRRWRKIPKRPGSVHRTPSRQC
# How it was run: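 Cell-free radioligand displacement using membrane protein extracted from CHO cells, read by filter-based scintillation counting 1 h after dosing. Loss of bound signal fitted versus DMSO; primary screen single concentration 25 uM in duplicate, actives followed by concentration series.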
# [14] = target: Muscarinic acetylcholine receptor M3 (Homo sapiens) (UniProt P20309); assay: NVS_GPCR_hM3: NovaScreen (NVS) G Protein-Coupled Receptor Assay for human Muscarinic, M3 Receptor (AID 2283272)
# How it was run: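 Radioligand displacement binding on human M3 receptor in CHO-derived membranes, 1 h incubation, filter-based scintillation counting. Primary screen in duplicate at 25 uM; actives followed up in concentration series; loss of signal versus DMSO.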
# [15] = target: Muscarinic acetylcholine receptor M2 (Homo sapiens) (UniProt P08172); assay: NVS_GPCR_hM2: NovaScreen (NVS) G Protein-Coupled Receptor Assay for human Muscarinic, M2 Receptor (AID 2283273)
# How it was run: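 Cell-free radioligand binding using membranes from CHO cells expressing the receptor; filter-based scintillation counting after 1 hour of compound exposure. Loss of specific binding relative to DMSO baseline; primary screen at 25 uM in duplicate, actives then run in concentration series.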
# [16] = target: human Leukotriene B4 Receptor 1 (LTB4-BLT1), LTB4R (gene 1241) (UniProt Q15722); assay: NVS_GPCR_hLTB4_BLT1: NovaScreen (NVS) G Protein-Coupled Receptor Assay for human Leukotriene B4 Receptor 1 (LTB4-BLT1) (AID 2283271)
# Chain of human Leukotriene B4 Receptor 1 (LTB4-BLT1), LTB4R (gene 1241) (Q15722 whole entry, looked up): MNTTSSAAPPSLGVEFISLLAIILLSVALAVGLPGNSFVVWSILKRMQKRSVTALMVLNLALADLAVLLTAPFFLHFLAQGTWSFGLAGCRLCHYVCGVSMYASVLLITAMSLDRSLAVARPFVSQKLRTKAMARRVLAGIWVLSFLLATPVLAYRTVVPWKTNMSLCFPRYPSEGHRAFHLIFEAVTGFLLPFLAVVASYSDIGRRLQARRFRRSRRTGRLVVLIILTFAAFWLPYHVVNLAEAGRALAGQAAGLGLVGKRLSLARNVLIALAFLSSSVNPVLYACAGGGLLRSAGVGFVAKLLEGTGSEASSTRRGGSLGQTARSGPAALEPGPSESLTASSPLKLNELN
# How it was run: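 Radioligand displacement binding on receptor extracted from human neutrophils, cell-free, 1 h after dosing; filter-based scintillation counting. Primary screen in duplicate at 25 uM, actives retested in concentration-response up to 50 uM; loss of signal versus DMSO.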
# [17] = target: human Adenosine A1 Receptor (AdoRA1), ADORA1 (gene 134) (UniProt P30542); assay: NVS_GPCR_hAdoRA1: NovaScreen (NVS) G Protein-Coupled Receptor Assay for human Adenosine A1 Receptor (AdoRA1) (AID 2283254)
# Chain of human Adenosine A1 Receptor (AdoRA1), ADORA1 (gene 134) (P30542 whole entry, looked up): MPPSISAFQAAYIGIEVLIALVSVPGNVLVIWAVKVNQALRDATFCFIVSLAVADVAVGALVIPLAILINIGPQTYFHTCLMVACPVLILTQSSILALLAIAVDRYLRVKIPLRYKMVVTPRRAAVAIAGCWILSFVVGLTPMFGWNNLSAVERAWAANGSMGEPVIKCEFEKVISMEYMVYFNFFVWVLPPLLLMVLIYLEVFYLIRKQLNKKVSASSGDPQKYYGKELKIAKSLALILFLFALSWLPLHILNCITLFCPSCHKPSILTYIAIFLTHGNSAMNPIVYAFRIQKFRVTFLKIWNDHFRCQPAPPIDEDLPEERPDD
# How it was run: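 Radioligand competition binding on human cortical membranes, 1 h after compound addition; bound radioactivity read by filtration and scintillation counting. Loss of signal versus DMSO baseline scored as displacement; primary screen duplicate at 25 uM, actives retested in concentration series.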
smiles,measurement,setting,value
CCCCCCCCCC[N+](C)(C)CCCCCCCCCC,AC50,[1],13.9 µM (active)
same,AC50,[2],5.73 µM (active)
same,AC50,[3],5.34 µM (active)
same,AC50,[4],3.53 µM (active)
same,AC50,[5],17.5 µM (active)
same,AC50,[6],7.1 µM (active)
same,AC50,[7],25 µM (active)
same,AC50,[8],6.49 µM (active)
same,AC50,[9],5.51 µM (active)
same,AC50,[10],16.4 µM (active)
same,AC50,[11],6.19 µM (active)
same,AC50,[12],2.6 µM (active)
same,AC50,[13],7.03 µM (active)
same,AC50,[14],3.37 µM (active)
same,AC50,[15],6.18 µM (active)
Cc1cccc(C)c1N,outcome,[16],inactive
CN(C)c1nc(=O)n(C2CCCCC2)c(=O)n1C,outcome,[5],inactive
CC(C)(c1ccccc1)c1ccc(O)cc1,AC50,[1],4.96 µM (active)
same,AC50,[17],9.28 µM (active)
same,AC50,[4],9.37 µM (active)
same,outcome,[9],inactive
same,AC50,[12],25 µM (active)
same,outcome,[16],inactive
